Data on five molecules can be found in PubChem BioAssay.

Experiment [1] is described as follows: Her2 expression decrease, cell viability multiplex – SKBR3 breast tumor cells, AlphaScreen, ATP viability, primary screen (AID 461;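 active means Her2 level under about 52% in both replicate screens, with viability over 70% of control, limit read from the data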;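 on Her2 level: lower value means less Her2 protein in the cells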;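 on viability: percent of carrier control wells set as 100% viability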). To be noted: SKBR3 Her2 protein level, 18-24 h, measured here: SKBR3 viability, ATP luminescence, at 10 µM.
Experiment [2] has as its target Receptor tyrosine-protein kinase erbB-2 (Homo sapiens) (UniProt P04626). The description is as above. Particulars: 18-24 h, at 10 µM, stronger effect = lower value.
A short description of experiment [3]: reduced viability of SK-BR-3 breast cancer cells – cell-based, 24 h, human, pilot screen (AID 572;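 active means viability at or below 10% of carrier control in both of two separate runs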;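 further: compound exposure lasted between 18 and 24 h rather than exactly 24 h; 100% = carrier-treated control wells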). To be noted: SK-BR-3 viability, CellTiter-Glo luminescence, at 10 µM, stronger effect = lower value. On the technique in general: In ATP-based viability assays light output follows the ATP content of the culture.
The nature of experiment [4]: HUVEC growth inhibition – cell-based, human, primary screen (AID 575;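 active means viability at or below 30% in both replicate assays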;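 further: 100% = median of untreated cell wells with 0.1% DMSO on each plate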). Particulars: HUVEC proliferation, CellTiter-Glo luminescence, 72 h; at 10 µM; stronger effect = lower value.
Experiment [5] is described as follows: H69AR cell proliferation blockers – human, duplicate replicates, primary screen (AID 580;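 active means viability at or under a set limit in both replicates, limit being median viability minus 3 SD, cut at about 48% in these data, passing the limit was not always enough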;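 further: 100% = mean luminescence of untreated wells and 0% = no signal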). Particulars: H69AR lung tumor cells viability, ATP luminescence, 72 h; at 10 µM; stronger effect = lower value.
Experiment [6] is described as follows: MRP1 drug-resistance reversers in H69AR cells – cell-based, doxorubicin co-treatment, pilot screen (AID 601;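 active means viability loss from added drug above about 55%, and viability with drug at most 40%, in both replicates, limit read from the data, passing the limit was not always enough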). To be noted: CellTiter-Glo, 72 h, at 10 µM; for differential viability (reversal): stronger effect = higher value.
A short description of experiment [7]: yeast transport mutant growth inhibition pilot in 384-well plates, post-Golgi transport modulator project (AID 636; in the data active means inhibition above about 31%). Particulars: absorbance 615 nm, about 18 h, stronger effect = higher value.
Experiment [8] is described as follows: growth suppression of yeast trafficking mutant, preliminary HTS, modulators of trafficking downstream of Golgi apparatus project, 1536-format plate, OD 615 nm (AID 637). Particulars: yeast transport mutant growth, absorbance 615 nm, 18 h; stronger effect = higher value.
The nature of experiment [9]: S. cerevisiae growth inhibition in permissive medium (OD615), pilot counter-assay for S. cerevisiae lifespan shortening project, permissive growth control (AID 705;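 active means growth inhibition above 25% in both replicates, a cutoff set 3 SD above the mean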). To be noted: OD615, 24 h, at 10 µM, stronger effect = higher value.
Experiment [10] can be described thus: S. cerevisiae growth inhibition in restrictive medium, OD615, pilot screen, restrictive growth control, yeast lifespan reduction project (AID 706;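 active means growth inhibition above a set limit, 3 SD over mean compound inhibition, in both replicates, cut at about 43% in these data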;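 further: modified DeaD lifespan yeast strain shifted to restrictive glucose medium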). To be noted: OD615, 48 h, at 10 µM, stronger effect = higher value.
A short description of experiment [11]: doxorubicin toxicity protection in MRP-1 cells – H69AR cells, CellTiter-Glo, duplicate, MRP-1 activator project, pilot screen (AID 807;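 active means viability increase at or above a cutoff of the median across tested compounds plus 3 SD, cut at about 8.5% in these data, passing the limit was not always enough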;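 further: compound pretreatment 18-22 h then 72 h combined with doxorubicin; 0% = doxorubicin alone and 100% = vehicle without doxorubicin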). To be noted: H69AR viability with doxorubicin, CellTiter-Glo luminescence; at 10 µM; stronger effect = higher value.
A short description of experiment [12]: viability of HCT116 without oncogenic beta-catenin – human colon tumor cells, pilot screen (AID 823;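 active means cell viability at or below a set limit in both duplicate runs, the limit being the all-compound median minus 4 SD, cut at about 23% in these data, passing the limit was not always enough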;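 further: 0% = wells killed by 20 µM Hyamine and 100% = untreated DMSO cell wells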). Particulars: HCT116 beta-catenin knockout viability, CellTiter-Glo, 60 h; at 10 µM; stronger effect = lower value.
Experiment [13] can be described thus: viability of PTEN-null HCT116 cells – cell-based, HCT116 clonal line, CellTiter-Glo, pilot screen (AID 824;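 active means viability at or below 27.92% in each of two runs, the all-compound median minus 4 SD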;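 further: 0% = 20 µM Hyamine control and 100% = vehicle cell control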). To be noted: HCT116 PTEN-deleted viability, 60 h, at 10 µM, stronger effect = lower value.
The nature of experiment [14]: RAM pathway blockade in budding yeast – dse1pr::URA3 reporter, 5-FOA selection, pilot screen (AID 869;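 active means inhibition over a set limit, the all-compound mean plus 3 SD, in both replicate runs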;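 further: 0% = DMSO wells with no growth and 100% = 10 µM 1-NA-PP1 with full growth; RAM network block rescues cells from 5-FOA so hits raise OD615 growth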). Particulars: S. cerevisiae dse1pr::URA3 5-FOA growth, OD615, 2 d; at 10 µM; stronger effect = higher value; strain carries analog-sensitive mutant Cbk1 kinase.
Experiment [15] can be described thus: RAM signaling pathway blockade in yeast – S. cerevisiae, Pdr1DBD-CYC8 efflux-inhibited sensitized strain, primary screen (AID 1298;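 active means RAM network inhibition above 8.4% in each of two replicates, 3 SD over the compound average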;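 further: 0% = DMSO untreated cells without growth and 100% = 10 µM 1-NA-PP1 full growth; higher means more yeast growth rescued from 5-FOA killing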). To be noted: S. cerevisiae cbk1-as DSE1-URA3 strain, 5-FOA growth OD615, 2 d; at 50 µM; stronger effect = higher value.
Where [16] appears, read: H69AR cells + 2 uM doxorubicin, measured here: viability with 2 uM doxorubicin, stronger effect = lower value.
Setting [17] is: H69AR cells, compound alone cytotoxicity.

Inconclusive results are not listed. Calls of active or inactive are those of the source. Unless noted, no stated cut-off is given here; in the data, active means inhibition above about 30%; inactive means the rest.

Sequence of Receptor tyrosine-protein kinase erbB-2 (Homo sapiens) (P04626 whole entry, looked up): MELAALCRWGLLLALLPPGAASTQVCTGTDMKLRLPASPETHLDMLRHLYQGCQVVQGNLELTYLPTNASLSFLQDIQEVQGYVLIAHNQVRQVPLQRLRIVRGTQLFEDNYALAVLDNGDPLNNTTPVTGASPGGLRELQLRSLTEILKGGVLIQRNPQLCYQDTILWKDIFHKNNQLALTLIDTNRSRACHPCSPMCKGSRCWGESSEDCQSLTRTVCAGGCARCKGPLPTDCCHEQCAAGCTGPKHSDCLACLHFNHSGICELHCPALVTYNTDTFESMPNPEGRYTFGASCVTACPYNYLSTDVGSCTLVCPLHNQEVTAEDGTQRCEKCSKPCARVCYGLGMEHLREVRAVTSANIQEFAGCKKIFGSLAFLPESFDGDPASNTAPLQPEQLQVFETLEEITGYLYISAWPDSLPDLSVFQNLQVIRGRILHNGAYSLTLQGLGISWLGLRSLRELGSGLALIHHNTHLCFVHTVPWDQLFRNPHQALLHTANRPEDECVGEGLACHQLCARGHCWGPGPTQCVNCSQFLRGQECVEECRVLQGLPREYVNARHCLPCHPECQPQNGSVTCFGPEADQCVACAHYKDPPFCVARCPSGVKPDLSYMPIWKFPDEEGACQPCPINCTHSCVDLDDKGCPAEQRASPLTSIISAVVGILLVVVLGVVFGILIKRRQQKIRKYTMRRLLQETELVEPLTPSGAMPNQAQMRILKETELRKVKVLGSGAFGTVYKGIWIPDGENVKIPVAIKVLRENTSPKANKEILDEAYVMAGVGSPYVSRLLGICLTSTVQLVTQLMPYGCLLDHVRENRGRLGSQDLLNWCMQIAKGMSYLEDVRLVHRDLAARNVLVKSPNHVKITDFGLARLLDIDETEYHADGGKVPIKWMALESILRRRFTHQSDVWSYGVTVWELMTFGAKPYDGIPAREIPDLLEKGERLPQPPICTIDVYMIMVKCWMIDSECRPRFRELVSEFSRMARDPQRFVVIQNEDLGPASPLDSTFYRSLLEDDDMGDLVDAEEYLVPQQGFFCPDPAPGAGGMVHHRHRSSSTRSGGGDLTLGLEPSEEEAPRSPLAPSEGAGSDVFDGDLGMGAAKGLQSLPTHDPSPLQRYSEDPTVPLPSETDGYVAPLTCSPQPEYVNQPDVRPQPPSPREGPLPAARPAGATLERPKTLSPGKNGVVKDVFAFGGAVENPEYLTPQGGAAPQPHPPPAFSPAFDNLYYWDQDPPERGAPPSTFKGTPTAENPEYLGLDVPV

One may read the viability as a read-out of living cells in per cent, often relative to untreated cells. As a reminder, the inhibition is the relative decrease from the control value, in per cent. For the molecule `COC(=O)Cn1c(CN2CCOCC2)nc2c1c(=O)n(C)c(=O)n2C`, the viability in experiment [1] is 81.5%; in [3], 81.5% (inactive); in experiment [4] it was 89.2% (inactive); in experiment [5] it was 99.8% (inactive); in [6] (setting [16]), 94%; in experiment [6] (setting [17]) it was 99.8%. Also, the viability in experiment [12] was 104% (inactive); in experiment [13] it was 96.7% (inactive). For the same molecule, in experiment [2], the Her2 level is 86.5% (inactive). The differential viability (reversal) in experiment [6] (H69AR cells + 2 uM doxorubicin) was 5.79% (inactive). Besides, the inhibition in experiment [7] is -4% (inactive); in experiment [8], -2% (inactive); in experiment [14], 1.2% (inactive). The growth inhibition is -0.42% (inactive) in experiment [9] and 1.05% (inactive) in experiment [10]. In addition, in experiment [11], the viability increase is -0.73% (inactive). Also, in [15], the RAM network inhibition is -1.44% (inactive).

As for `O=C(Nc1nnc(N2CCCCCC2)s1)c1cc(-c2ccc(Br)cc2)on1`, the viability was 97% in experiment [1]; 97% (inactive) in experiment [3]; 99.2% (inactive) in [4]; 99.6% (inactive) in experiment [5]; 86.4% in [6] (setting [16]); 99.6% in experiment [6] (setting [17]). The viability in [12] is 99.1% (inactive); in experiment [13], 95.2% (inactive). Further, the Her2 level in [2] was 106% (inactive). In [6] (H69AR cells + 2 uM doxorubicin), the differential viability (reversal) was 13.1% (inactive). The inhibition was -5.13% (inactive) in experiment [7], 3.67% (inactive) in [8] and 1.98% (inactive) in [14]. For the same molecule, the growth inhibition is -14.6% (inactive) in experiment [9] and -7.24% (inactive) in experiment [10]. The viability increase in [11] is 2.89% (inactive). Moreover, the RAM network inhibition in experiment [15] is 9.45% (inactive).

Take `COc1cccc(/C=N/n2cnnc2)c1OCc1ccccc1`: the viability in experiment [1] was 98%; in [3], 98% (inactive); in [4], 93.2% (inactive); in experiment [5], 97.8% (inactive); in experiment [6] (setting [16]), 90.8%; in experiment [6] (setting [17]), 97.8%. Besides, the viability in experiment [12] is 107% (inactive); in experiment [13], 98.9% (inactive). In addition, the Her2 level in [2] was 104% (inactive). Further, the differential viability (reversal) in experiment [6] (H69AR cells + 2 uM doxorubicin) was 7.02% (inactive). The inhibition in [7] is 0% (inactive); in experiment [8], -0.16% (inactive); in experiment [14], 0.69% (inactive). The growth inhibition was -14.7% (inactive) in experiment [9] and -17% (inactive) in experiment [10]. Further, in experiment [11], the viability increase was -0.6% (inactive). Moreover, the RAM network inhibition in experiment [15] is -1.19% (inactive).

For `CCCCCn1c(CCNC(=O)CCC)nc2ccccc21`, the viability was 96.5% in experiment [1]; 96.5% (inactive) in experiment [3]; 79.6% (inactive) in experiment [4]; 87.4% (inactive) in [5]; 82.4% in experiment [6] (setting [16]); 87.4% in experiment [6] (setting [17]). Moreover, the results for the viability in experiment [12] and in experiment [13] were 94% (inactive) and 87.2% (inactive), respectively. Further, the Her2 level in experiment [2] is 102% (inactive). Moreover, the differential viability (reversal) in [6] (H69AR cells + 2 uM doxorubicin) was 5.08% (inactive). In addition, the inhibition in experiment [7] is -4.67% (inactive); in [8] it was 1.17% (inactive); in [14] it was 1.89% (inactive). The values for the growth inhibition in experiment [9] and in [10] were -0.135% (inactive) and -11.5% (inactive), respectively. Moreover, the viability increase in experiment [11] was -1.41% (inactive). In addition, the RAM network inhibition in [15] was 2.6% (inactive).

As to `c1ccc2c(c1)Cc1cc(CN3CCOCC3)ccc1-2`, the viability in [1] is 85%; in experiment [3], 85% (inactive); in experiment [4], 99.7% (inactive); in experiment [5], 89.3% (inactive); in experiment [6] (setting [16]) it was 92.1%; in [6] (setting [17]), 89.3%. Moreover, the viability was 92.3% (inactive) in [12] and 97.5% (inactive) in experiment [13]. The Her2 level in experiment [2] is 100% (inactive). Besides, the differential viability (reversal) in [6] (H69AR cells + 2 uM doxorubicin) is -2.81% (inactive). Also, the results for the inhibition in experiment [7], in [8] and in experiment [14] were 2.34% (inactive), -1.15% (inactive) and 1.01% (inactive), respectively. Moreover, the growth inhibition in [9] is -14.7% (inactive); in [10], -4.66% (inactive). The viability increase in [11] was 0.12% (inactive). The RAM network inhibition in [15] was 0.21% (inactive).
